Experimental findings from PubChem BioAssay (NCATS) are described below.

Inconclusive results are not listed. The source made the active and inactive calls. The call rests on the fitted dose curve; in most records, active means well fitted cell-killing curve with a large enough effect; inconclusive means small, poorly fitted or top-dose-only effect, or effect the other way; inactive means no such curve, though single readings can be large or run the other way.
Potency means the concentration at half of the fitted maximal effect.

This assay in a line: Quantitative High-Throughput drug screen in 47 multiple myeloma cell lines against the NCATS MIPE library collection: KMS11_JCRBsus cell viability assay (AID 1919873). Further: nearly all actives have a fitted effect of over 50% in size. Conditions: KMS11 myeloma viability, CellTiter-Glo ATP luminescence, 48 h; series mostly up to 45.8 µM; viability (% of control): at the top concentration. The source says:
PI: Beverly A. Mock Ph.D.
Laboratory of Cancer Biology and Genetics,
Center for Cancer Research, National Cancer Institute,
National Institute of Health, Bethesda, Maryland
Drug resistance and disease progression are common in multiple myeloma (MM) patients, underscoring the need for new therapeutic combinations. […] We hypothesized that effective combinations would reduce MYC expression and enhance p16 activity. […] These preclinical data identify potentially useful drug combinations for evaluation in drug-resistant MM and reveal potential mechanisms of combined drug sensitivity.
Described herein is the primary MIPE qHTS used to cherrypick compounds. Validated compounds were then further tested for potential synergistic activiy.
[1] Peat TJ, Gaikwad SM, Dubois W, Gyabaah-Kessie N, Zhang S, Gorjifard S, Phyo Z, Andres M, Hughitt VK, Simpson RM, Miller MA, Girvin AT, Taylor A, Williams D, D'Antonio N, Zhang Y, Rajagopalan A, Flietner E, Wilson K, Zhang X, Shinn P, Klumpp-Thomas C, McKnight C, Itkin Z, Chen L, Kazandijian D, Zhang J, Michalowski AM, Simmons JK, Keats J, Thomas CJ, Mock BA. Drug combinations identified by high-throughput screening promote cell cycle transition and upregulate Smad pathways in myeloma. Cancer Lett. 2023 Aug 1;568:216284. doi: 10.1016/j.canlet.2023.216284. Epub 2023 Jun 24. PMID: 37356470; PMCID: PMC10408729.
SEQUENCE No. (e.g., 1, 2, 3, etc.); […] (e.g., Cells, Incubation, Reagent, etc.); VALUE and DESCRIPTION.
1; Cells; 5 uL; white, solid bottom 1536-well Greiner assay plate.
2; Compounds; 23 nL; Kalypsis pin tool (Wako USA) equipped with a 1536-well pin head to transfer to the assay plates.
3; Incubation; 48 hours; 37C incubation.
4; Reagent;5uL; CellTiter Glo (Promega).
5; Detector; 425V; Luminescence; Viewlux PerkinElmer.
NOTES (numbers refer to Sequence numbers above)
1. The cell-based screening methods employed in this study were like those previously published. Briefly, the corresponding myeloma cell lines were screened in 1,536-well plates with 500 cells, 5-uL per well for inhibition of cell viability (assessed by measuring ATP levels with CellTiterGlo).
2. NCATS MIPE 4.0 library of approved and investigational drugs were added using the Kalypsis pin tool. Wells treated with DMSO only for 100% viability and media only for 0% viability were used as controls.
3. The assay plates were covered and incubated for 48 hours in a 37C, 5% CO2 incubator with controlled humidity.
4. After 48 hours, CellTilter-GloTM luminescent substrate mix (Promega) reagent was added to the assay plate and plates we incubated for 5 min at room temperature.
5. Signal was measured as median relative luminescence units on a ViewLux (PerkinElmer) multiplate reader.
[1] Heske CM, Davis MI, Baumgart JT, Wilson K, Gormally MV, Chen L, Zhang X, Ceribelli M, Duveau DY, Guha R, Ferrer M, Arnaldez FI, Ji J, Tran HL, Zhang Y, Mendoza A, Helman LJ, Thomas CJ. Matrix Screen Identifies Synergistic Combination of PARP Inhibitors and Nicotinamide Phosphoribosyltransferase (NAMPT) Inhibitors in Ewing Sarcoma. Clin Cancer Res. 2017 Dec 1;23(23):7301-7311. doi: 10.1158/1078-0432.CCR-17-1121. Epub 2017 Sep 12. PMID: 28899971; PMCID: PMC6636827.
Consider `CC(C)CC(=O)Nc1n[nH]c2c1CN(C(=O)C1CCN(C)CC1)C2(C)C`, for which the Potency is 1.48 µM (active).

Regarding `COC(=O)C[C@](O)(CCCC(C)(C)O)C(=O)O[C@@H]1C(OC)=C[C@]23CCCN2CCc2cc4c(cc2[C@H]13)OCO4`, the Potency was 29.6 µM (active).

`O=C(C=Cc1c(C(=O)O)[nH]c2cc(Cl)cc(Cl)c12)Nc1ccccc1`: the “viability (% of control)” value is 126% (inactive).

For the compound `O=c1[nH]c(=O)n(C2CCCO2)cc1F` (stereo not given), the “viability (% of control)” value was 104% [at 92.2 µM] (inactive).

In the case of `CNC(=O)CN1CCC(Oc2cc3c(Nc4cccc(Cl)c4F)ncnc3cc2OC)CC1`, the Potency is 0.0372 µM (active).

Regarding `Cc1nc(N)ncc1-c1nc(N2CCOCC2)c2sc(C(C)(C)O)cc2n1`, the Potency is 0.0833 µM (active).

For `Cc1cc(Nc2cc(N3CCN(C)CC3)nc(Sc3ccc(NC(=O)C4CC4)cc3)n2)n[nH]1`, the Potency was 2.35 µM (active).

In the case of `CCCCN1CCC(CNC(=O)c2c3n(c4ccccc24)CCCO3)CC1`, the Potency is 13.2 µM (active).

`Cc1cc(N2CCOCC2)cc2[nH]c(-c3c(NC[C@@H](O)c4cccc(Cl)c4)cc[nH]c3=O)nc12`: the Potency is 0.0264 µM (active).

`COc1cc(C(=O)N2CCC(N3CCN(C)CC3)CC2)ccc1Nc1ncc2c(n1)N(C)c1ccccc1C(=O)N2C`: the Potency is 1.66 µM (active).

With `O=C(O)C1(Cc2cccc(Nc3nccs3)n2)CCC(Oc2cccc(Cl)c2F)CC1` (stereo not given), the Potency was 0.296 µM (active).

With `O=C(Cc1ccc(-c2ccc(OCCN3CCOCC3)cc2)cn1)NCc1ccccc1`, the Potency is 0.0105 µM (active).

Consider `Cc1ccc(-c2ncn(-c3ccc(Nc4nccc(-c5cccc(N6CCOCC6)c5)n4)cc3)n2)cn1`, for which the Potency is 0.0743 µM (active).

For `O=c1[nH]nc(Sc2ncc([N+](=O)[O-])s2)n1-c1ccc2c(c1)OCCO2`, the Potency is 2.96 µM (active).

Consider `CCCCCCCCCC(=O)N[C@@H](Cc1c[nH]c2ccccc12)C(=O)N[C@H](CC(N)=O)C(=O)N[C@@H](CC(=O)O)C(=O)N[C@@H]1C(=O)NCC(=O)N[C@@H](CCCN)C(=O)N[C@@H](CC(=O)O)C(=O)N[C@H](C)C(=O)N[C@@H](CC(=O)O)C(=O)NCC(=O)N[C@H](CO)C(=O)N[C@@H]([C@@H](C)CC(=O)O)C(=O)N[C@@H](CC(=O)c2ccccc2N)C(=O)O[C@@H]1C`, for which the “viability (% of control)” value is 115% (inactive).

For the compound `Cc1cc(Nc2ncnc3ccc(-c4ccc(CNCCS(C)(=O)=O)o4)cc23)ccc1Oc1ccn2ncnc2c1`, the Potency was 5.9 µM (active).

As to `CN(C)Cc1c(C(=O)NCCOc2ccc(C(=O)NO)cc2)oc2ccccc12`, the Potency was 0.662 µM (active).

On to `C=CCn1c(=O)c2cnc(Nc3ccc(N4CCN(C)CC4)cc3)nc2n1-c1cccc(C(C)(C)O)n1`, for which the Potency was 0.264 µM (active).

`CC(=O)Nc1sc2c(c1-c1nc3ccccc3s1)CNC2`: the Potency was 13.2 µM (active).

On to `COc1cc(-c2nn(C3CCC(N4CCN(C(C)=O)CC4)CC3)c3ncnc(N)c23)ccc1NC(=O)c1cc2ccccc2n1C` (stereo not given), for which the Potency is 4.18 µM (active).

For the compound `O=C(Nc1nc2cccc(-c3ccc(CN4CCS(=O)(=O)CC4)cc3)n2n1)C1CC1`, the Potency was 13.2 µM (active).

`COc1c(N2C[C@@H]3CCCN[C@H]3C2)c(F)cc2c(=O)c(C(=O)O)cn(C3CC3)c12`: the “viability (% of control)” value is 85.3% (inactive).

With `CCC(=C(c1ccccc1)c1ccc(OCCN(C)C)cc1)c1ccccc1`, the Potency is 20.9 µM (active).

For the compound `CN1c2cc(O)c(N=NC(N)=O)cc2CC1S(=O)(=O)O` (stereo not given), the “viability (% of control)” value was 108% (inactive).

Regarding `Cn1cncc1[C@@](N)(c1ccc(Cl)cc1)c1ccc2c(c1)c(-c1cccc(Cl)c1)cc(=O)n2C`, the Potency is 7.43 µM (active).

For `CC(C)=CCCC(C)=CCCC(C)=CCSc1ccccc1C(=O)O`, the Potency is 0.209 µM (active).

Consider `COc1ccc(-c2cc3c(C)nc(N)nc3n(C3CCC(OCCO)CC3)c2=O)cn1` (stereo not given), for which the Potency is 0.0074 µM (active).

In the case of `CCNC(=O)Nc1ccc2ncc(Nc3ccc(C)cc3)nc2n1`, the Potency was 18.7 µM (active).

`c1ccc2c(CCNc3ccc(Nc4ccncc4)cc3)c[nH]c2c1`: the Potency was 14.8 µM (active).

Regarding `NC(=O)c1c(OCc2c(F)cc(Br)cc2F)nsc1NC(=O)NCCCCN1CCCC1`, the Potency is 20.9 µM (active).

Consider `COc1c(OCCCN2CCOCC2)ccc2c3n(c(=NC(=O)c4cnc(N)nc4)nc12)CCN3`, for which the Potency was 0.0323 µM (active).

On to `C=C1C(=CC=C2CCC[C@]3(C)[C@@H]([C@H](C)C=C[C@H](C)C(C)C)CC[C@@H]23)C[C@@H](O)C[C@@H]1O`, for which the Potency was 0.526 µM (active).

On to `NC1(Cc2ccc(Cl)cc2)CCN(c2ncnc3[nH]ccc23)CC1`, for which the Potency is 10.5 µM (active).

As for `O=C(O)Cn1nnc(-c2cc(N3CCC(Oc4cc(F)ccc4Br)CC3)no2)n1`, the “viability (% of control)” value was 133% (inactive).

As for `Cc1nc2ccc(CN(C)c3ccc(C(=O)N[C@@H](CCC(=O)O)C(=O)O)s3)cc2c(=O)[nH]1`, the Potency is 0.0093 µM (active).

For `C=CC(=O)Nc1cccc(Oc2nc(Nc3ccc(N4CCN(C)CC4)cc3OC)ncc2Cl)c1`, the Potency is 13.2 µM (active).

As for `Cc1cn(-c2cc(NC(=O)c3ccc(C)c(Nc4nccc(-c5cccnc5)n4)c3)cc(C(F)(F)F)c2)cn1`, the Potency is 5.26 µM (active).

Take `C=CC(=O)Nc1cccc(Oc2nc(Nc3ccc(N4CCN(C)CC4)cc3)ncc2Cl)c1`: the Potency is 1.05 µM (active).

As for `CN(C)CC(C)(C)CNc1nn2c(-c3ccccc3)nnc2cc1C1CCC1`, the “viability (% of control)” value is 76.7% (inactive).

`Cc1cc(CN2CCN(c3c(Br)cnc4nc(-c5ccc(N6CCN(C)CC6)cc5)[nH]c34)CC2)no1`: the Potency was 1.05 µM (active).
